# Screen size: about 290,000 compounds; about 3,000 (1%) were called active. No stated cut-off is given here; in the data, active means inhibition mostly above about 36% (no sharp cut-off); inactive means mostly below about 34%. For the sample, actives were picked, then their nearest neighbours and some compounds at random.
# Assay: NOD1 signaling inhibitors, primary screen, cell-based, luminescence, uHTS (AID 1578);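 further: HEK-293T reporter cells stimulated with the NOD1 agonist gamma-tri-DAP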
# Conditions: NOD1-driven NF-kB luciferase reporter cells, at 4 µM, active compounds read high
row,SMILES,inhibition
1,CC1(C)OC(=O)CC1C(=O)NCc1ccccc1 (configuration not stated),-18.4% (inactive)
2,COc1ccc(/C=N/NC(=O)C2C3CCCCC32)cc1OC (configuration not stated),-9.5% (inactive)
3,Cc1cc(C)c(C(CC(=O)c2cccs2)C(C#N)C#N)c(C)c1 (configuration not stated),26.3% (inactive)
4,COc1ccc(OCCC(=O)OCC(=O)NC(=O)NC(C)C)cc1,-3.2% (inactive)
5,CCn1c2ccccc2c2nnc(SCCCn3c(=O)[nH]c4ccccc43)nc21,-22.4% (inactive)
6,C=CCc1cccc(/C=N/NC(=O)C(C)Nc2ccc(C)cc2)c1O (configuration not stated),30.7% (inactive)
7,COc1ccc(NC(=O)N2c3ccccc3CC2C)cc1OC (configuration not stated),-26.9% (inactive)
8,N#C/C(=C(\O)c1cc(Cl)sc1Cl)c1nc2ccccc2[nH]1,64.5% (active)
9,O=C(CCS(=O)(=O)c1ccccc1)Nc1ccc2c(c1)OCO2,-59.3% (inactive)
10,Cc1ccc(S(=O)(=O)N(CC(=O)N2CCC(C)CC2)c2ccccc2)cc1,-4.7% (inactive)
11,COc1ccc2c(c1)[nH]c1c(N3CCN(Cc4ccc5c(c4)OCO5)CC3)ncnc12,86% (active)
12,CC1=NN(c2ccccc2)C(=O)/C1=C/C=C/c1ccccc1,31.6% (inactive)
13,O=[N+]([O-])c1ccc(-c2ccc(/C=N/Nc3nc(N4CCCC4)nc(N4CCCC4)n3)o2)cc1,-26.6% (inactive)
14,Cc1cc(NS(=O)(=O)c2ccc(NC(=O)c3ccco3)cc2)no1,9.2% (inactive)
15,O=C(NCc1cccnc1)C1CCCN(S(=O)(=O)c2ccccc2)C1 (configuration not stated),-13.3% (inactive)
16,COC(=O)CCCCC1SCC2NC(=O)NC21O (configuration not stated),-2.5% (inactive)
17,CCCCNC(=O)C1CCN(C(=O)C2CCN(S(=O)(=O)c3ccc(C)cc3)CC2)CC1,-21.1% (inactive)
18,O=[N+]([O-])c1cc(S(=O)(=O)C(F)(F)F)ccc1Sc1nc2ccccc2[nH]1,46.1% (inactive)
19,CCOC(=O)C1CCN(C(=O)COC(=O)COc2ccc(Cl)cc2)CC1,-16% (inactive)
20,CCN1CCN(Cc2ccc(NC(=O)c3ccc(C)c(NC(=O)c4ccc5n[nH]nc5c4)c3)cc2C(F)(F)F)CC1,-1.3% (inactive)
21,CC(=O)Nc1ccc(-c2csc(-c3cccnc3)n2)cc1,-31.8% (inactive)
22,COc1ccc(-c2csc3nc(-c4cccnc4)nc(Cl)c23)cc1OC,73.4% (active)

row,SMILES,inhibition
1,O=C(/C=C/c1ccc(OCc2ccccc2)c(OCc2ccccc2)c1)c1cccnc1,87.9% (active)
2,O=C(O)c1ccccc1C(=O)Nc1ccc(Br)c(C(F)(F)F)c1,-11.4% (inactive)
3,Cc1c(/C=C/C(=O)c2cccs2)cnn1C,20.7% (inactive)
4,CCCOc1ccc(C(=O)C(CN2CCCC2)c2ccccc2)cc1 (configuration not stated),31.5% (inactive)
5,O=C(/C=C/c1ccc2c(c1)OCO2)c1ccccn1,-6.5% (inactive)
6,O=C(Nc1nc(-c2ccccc2)c(-c2ccccc2)o1)c1ccc(F)cc1,97.4% (active)
7,O=C(O)/C=C/c1ccc([N+](=O)[O-])o1,-17.7% (inactive)
8,O=C(N/N=C/c1cc([N+](=O)[O-])c(N2CCOCC2)cc1N1CCOCC1)c1cccnc1,-24.1% (inactive)
9,CC(=O)c1c(O)c2ccccc2n(C2CCCCC2)c1=O,57.4% (active)
10,O=C(NC(=S)Nc1cccc2cnccc12)c1ccccc1,80.9% (active)
11,CCOC(=O)c1ccc(NC(=S)NCCc2ccc(F)cc2)cc1,72.6% (active)
12,Cc1ccc2c(c1)[nH]c1c(N3CCN(Cc4ccc5c(c4)OCO5)CC3)ncnc12,58.5% (inactive)
13,O=C(NC(=S)Nc1ccc2[nH]c(=O)[nH]c2c1)c1cc(Br)ccc1Cl,47.4% (active)
14,CCOC(=O)C1CCN(S(=O)(=O)c2c(Cl)ccc3nonc23)CC1,102% (active)
15,CNc1ccccc1C(=O)OCC(C)=O,-41.6% (inactive)
16,Cc1c(C(=O)N2CCN(c3ccccc3F)CC2)oc2c1C(=O)CC(C)(C)C2,0% (inactive)
17,CC(=O)Nc1cccc(C(=O)/C=C/c2ccc(C)cc2)c1,34.7% (inactive)
18,Cc1cc(C)c(S(C)(=O)=O)c(S(=O)(=O)c2ccc(Cl)cc2)n1,-33.9% (inactive)
19,Cc1ccc(CSC2=NCCN2S(=O)(=O)c2ccc(F)cc2)cc1,48.3% (active)
20,O=C(c1ccc(Br)c([N+](=O)[O-])c1)N1CCN(Cc2ccccc2)CC1,-6.4% (inactive)
21,Cc1ccc(C(c2nnnn2CS(=O)(=O)c2ccc(C)cc2)N2CCN(c3ncccn3)CC2)cc1 (configuration not stated),-41.2% (inactive)
22,CN(CCOCCOc1ccc(Cl)cc1Br)Cc1ccccc1,-30.1% (inactive)

row,SMILES,inhibition
1,COC(=O)c1cccc(N(C(=O)c2cnccn2)C(C(=O)NCc2ccccc2)c2ccco2)c1 (configuration not stated),-29.2% (inactive)
2,CNc1ccn(C2CCCO2)c(=O)n1 (configuration not stated),1.2% (inactive)
3,CC(=O)N1CCn2c3c(c(=O)c4cc(C)ccc42)CCC31 (configuration not stated),-6.4% (inactive)
4,CC(C)C(=O)NC(NC(=S)Nc1ccc(S(N)(=O)=O)cc1)C(Cl)(Cl)Cl (configuration not stated),-3.2% (inactive)
5,C=CCN(CC=C)c1cnn(-c2nc3ccccc3[nH]2)c(=O)c1Cl,11.7% (inactive)
6,Cc1cc(N2CCN(c3nc(-c4ccc([N+](=O)[O-])cc4)cs3)CC2)c2ccccc2n1,3.5% (inactive)
7,O=C(Cc1c(Cl)cccc1Cl)Nc1ccncc1Cl,5.2% (inactive)
8,Cc1ccccc1N1C(=O)CC(c2c[nH]c3ccccc23)C1=O (configuration not stated),-3.6% (inactive)
9,CCN1C(=NCc2ccc(OC)cc2)N[C@@H](c2ccccc2)C(C(=O)OC)=C1C,-15.5% (inactive)
10,CC(=O)N/C(=C/c1ccc([N+](=O)[O-])cc1)C(=O)O,-71.3% (inactive)
11,O=C(Nc1ccc(Cl)cc1)N(Cc1nc2ccccc2c(=O)[nH]1)Cc1cccs1,99.1% (active)
12,COc1ccc(-c2[nH]c(-c3ccccc3)nc2SCC(=O)Nc2nccs2)cc1,82.4% (active)
13,COc1ccccc1N/C(N)=N/c1nc(CSc2ccc(C)cc2)cc(=O)[nH]1,53% (active)
14,COc1ccc(CCn2ccc(O)c(Cc3ccc(Cl)cc3)c2=O)cc1OC,3.1% (inactive)
15,CCOc1ccc(-c2nc(N)ncc2-c2ccccc2)c(O)c1,2.9% (inactive)
16,COc1ccc(-c2nc3ccccc3n2Cc2ccccc2)cc1,14.3% (inactive)
17,COc1ccc(NC(=O)Nc2cccc3ccccc23)c(OC)c1,19.9% (inactive)
18,CN(C)Cc1ccc(F)cc1Sc1ccc(Cl)cc1Cl,-13.9% (inactive)
19,CCN(CC)c1ccc(NC(=O)CN2C(=O)CC(C)(C)S(=O)(=O)c3ccccc32)c(C)c1,-6.7% (inactive)
20,COc1cc(/C=C/C(=O)OCC(=O)Nc2cc(C)c(C)cc2[N+](=O)[O-])ccc1O,-8.4% (inactive)
21,CCCCN1C=CC(=C2C(=O)c3ccccc3C2=O)C=C1,95.3% (active)
22,CC(C)N1C/C(=C/c2cccnc2)C(=O)/C(=C/c2cccnc2)C1,49.5% (inactive)

row,SMILES,inhibition
1,O=C(CC1C(=O)N(c2ccccc2)C(=O)N1C1CCCCC1)Nc1ccccc1 (configuration not stated),11.7% (inactive)
2,CCn1c(SCC(=O)Nc2nc(-c3ccccc3)cs2)nnc1-c1ccccc1O,12.7% (inactive)
3,CC(C)=C(C#N)c1nc2ccccc2s1,-26.3% (inactive)
4,O=Nc1c(O)n(Cc2cccc(C(F)(F)F)c2)c2ccccc12,82.8% (active)
5,C=C(C)c1cccc(C(C)(C)NC(=O)Nc2cc(C)ccc2OC)c1,-33% (inactive)
6,COCCn1c(C)cc(C(=O)CSc2nnc(C)s2)c1C,77.8% (active)
7,O=S(=O)(Nc1nc2ccccc2nc1Nc1ccc2c(c1)OCO2)c1ccccc1,57.6% (inactive)
8,O=C(c1ccccc1)C1CCN(c2ncccc2[N+](=O)[O-])CC1,-8.7% (inactive)
9,COc1ccc(C2(c3ccc(OC)cc3)NC(=O)N(CC(=O)N(C)C)C2=O)cc1,-33.1% (inactive)
10,Cc1nn(-c2ccccc2)c(C)c1C(=O)OCC(=O)N1CCN(S(=O)(=O)c2ccccc2)CC1,-0.7% (inactive)
11,COc1ccc(C(=O)CC(=O)c2ccc(OC)cc2)cc1,-23.3% (inactive)
12,C=CCn1c(SCc2nc3cc(C(F)(F)F)ccc3c(=O)[nH]2)nc2sc(CC)cc2c1=O,-9.3% (inactive)
13,Cc1c(C)n(CC(O)CN(CCO)CCO)c2ccccc12 (configuration not stated),-21.9% (inactive)
14,CCOC(=O)C(Cc1ccccc1)NC(=O)CNC(C)=O (configuration not stated),-11.4% (inactive)
15,CCOC(=O)/C=C/C(=O)OCC(=O)NC(c1ccccc1)c1ccccc1,25.7% (inactive)
16,Cc1ccc(NC(=S)N=Nc2c(O)[nH]c3ccccc23)cc1,50.7% (active)
17,CC[n+]1ccc(/C=C/c2c[nH]c3ccccc23)cc1,3.8% (inactive)
18,Cc1ccc(S(=O)(=O)NCCNC(=O)c2ccccc2)cc1,-16.6% (inactive)
19,COc1ccc(C2CC(c3ccc4ccccc4c3OC(C)=O)=NN2C(C)=O)cc1 (configuration not stated),-2.5% (inactive)
20,COc1ccc(-n2c(C)c3c(OC)cccc(=O)c3c2C)cc1,16.3% (inactive)
21,O=C(c1ccc(S(=O)(=O)Cc2ccccc2Cl)c([N+](=O)[O-])c1)N1CCOCC1,13.5% (inactive)
22,N=c1ccn(Cc2cccc(Cl)c2)cc1,8.9% (inactive)

row,SMILES,inhibition
1,CC(C)(Oc1ccc(Cl)cc1)C(=O)Nc1ccc2oc(=O)ccc2c1,-7.5% (inactive)
2,CCN(CC)S(=O)(=O)c1ccc(Cl)c(NC(=O)COC(=O)c2ccc(O)cc2)c1,21.8% (inactive)
3,Cc1ccc(Nc2nc(N)nc(CN3CCCCCC3)n2)c(C)c1,-23.1% (inactive)
4,CCOC(=O)c1c(-c2ccc(C)o2)csc1NC(=S)NC(=O)c1cccs1,36.4% (inactive)
5,O=[N+]([O-])c1ccc(N2CCN(C(=S)NCc3ccc(Cl)cc3)CC2)cc1,89% (active)
6,CCN(CC)C(=O)c1sc(NC(=S)N2CCN(C(=O)C3CCCO3)CC2)c(C(=O)OC)c1C (configuration not stated),2.3% (inactive)
7,O=C(Nc1ccccc1F)C1CCN(C(=O)NCc2ccccc2)CC1,-18% (inactive)
8,Cc1cccc(NC(=S)N=Nc2c(O)[nH]c3ccccc23)c1,-18.3% (inactive)
9,Cn1cc(C(=O)NCc2cccs2)c(=O)c2cc(S(=O)(=O)N3CCCC3)ccc21,53% (inactive)
10,Cc1cc(-c2ccc(C)c(S(=O)(=O)NCCCN3CCN(c4ccccc4)CC3)c2)on1,17.3% (inactive)
11,CC(=O)C1=C(O)C(=O)N(CCc2ccccc2)C1c1ccccc1[N+](=O)[O-] (configuration not stated),-12% (inactive)
12,C/C(=N\NC(=O)c1ccoc1C)c1ccc(Br)s1,15.3% (inactive)
13,CCn1c(SCC(=O)N/N=C/c2ccccc2OCC(=O)O)nnc1-c1ccccc1,-7.7% (inactive)
14,CCOC(=O)N1CCN(C(=O)c2ccc(CNS(=O)(=O)c3ccc(C)cc3)cc2)CC1,-13.1% (inactive)
15,CCN(CC)S(=O)(=O)c1ccc(N2CCCC2)c(NS(=O)(=O)c2ccccc2)c1,4.1% (inactive)
16,O=C(CNS(=O)(=O)c1cccc2nsnc12)NC1CCCCC1,-5.2% (inactive)
17,Nc1nc(Nc2ccccc2)nc2ccccc12,-85.2% (inactive)
18,Cc1oc2ccc(O)c(CN(C)C)c2c1C(=O)c1ccccc1,-26.2% (inactive)
19,O=C1c2ccccc2C(=O)N1CCCC(=O)N1CCCc2ccccc21,-23.6% (inactive)

# — PubChem BioAssay AID1578 (Sanford-Burnham Center for Chemical Genomics, 2009)
